The target of test [1] is Protein kinase C gamma type (Homo sapiens) (UniProt P05129). The settings on record: at 1 µM.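 Further: each value is an averaged percent inhibition of the enzyme.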
Test [2] has as its target T1, Protein kinase C iota type (Homo sapiens) (UniProt P41743).
T1 sequence (whole entry): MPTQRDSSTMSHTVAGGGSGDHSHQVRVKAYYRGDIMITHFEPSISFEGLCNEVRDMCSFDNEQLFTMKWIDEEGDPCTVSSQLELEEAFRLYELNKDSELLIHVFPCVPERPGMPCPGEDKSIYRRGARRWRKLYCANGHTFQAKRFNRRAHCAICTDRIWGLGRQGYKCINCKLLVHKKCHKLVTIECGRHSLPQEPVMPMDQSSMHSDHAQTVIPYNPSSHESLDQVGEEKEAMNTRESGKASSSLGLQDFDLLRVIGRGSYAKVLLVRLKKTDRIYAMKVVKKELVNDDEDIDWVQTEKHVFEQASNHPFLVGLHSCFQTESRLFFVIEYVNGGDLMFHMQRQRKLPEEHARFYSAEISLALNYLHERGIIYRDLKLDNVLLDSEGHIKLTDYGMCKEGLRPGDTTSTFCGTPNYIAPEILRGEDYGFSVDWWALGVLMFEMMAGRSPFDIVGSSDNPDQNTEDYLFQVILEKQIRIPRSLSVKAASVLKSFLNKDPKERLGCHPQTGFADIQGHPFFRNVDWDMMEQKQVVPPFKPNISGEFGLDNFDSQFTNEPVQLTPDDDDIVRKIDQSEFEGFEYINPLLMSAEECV
The conditions noted are these: at 0.1 µM.

Test [3] has as its target T1, Protein kinase C iota type (Homo sapiens). The conditions noted are these: at 1 µM.
Test [4] deals with Protein kinase C theta type (Homo sapiens) (UniProt Q04759). The settings on record: at 0.1 µM.
Chain of Protein kinase C theta type (Homo sapiens) (Q04759 whole entry, looked up): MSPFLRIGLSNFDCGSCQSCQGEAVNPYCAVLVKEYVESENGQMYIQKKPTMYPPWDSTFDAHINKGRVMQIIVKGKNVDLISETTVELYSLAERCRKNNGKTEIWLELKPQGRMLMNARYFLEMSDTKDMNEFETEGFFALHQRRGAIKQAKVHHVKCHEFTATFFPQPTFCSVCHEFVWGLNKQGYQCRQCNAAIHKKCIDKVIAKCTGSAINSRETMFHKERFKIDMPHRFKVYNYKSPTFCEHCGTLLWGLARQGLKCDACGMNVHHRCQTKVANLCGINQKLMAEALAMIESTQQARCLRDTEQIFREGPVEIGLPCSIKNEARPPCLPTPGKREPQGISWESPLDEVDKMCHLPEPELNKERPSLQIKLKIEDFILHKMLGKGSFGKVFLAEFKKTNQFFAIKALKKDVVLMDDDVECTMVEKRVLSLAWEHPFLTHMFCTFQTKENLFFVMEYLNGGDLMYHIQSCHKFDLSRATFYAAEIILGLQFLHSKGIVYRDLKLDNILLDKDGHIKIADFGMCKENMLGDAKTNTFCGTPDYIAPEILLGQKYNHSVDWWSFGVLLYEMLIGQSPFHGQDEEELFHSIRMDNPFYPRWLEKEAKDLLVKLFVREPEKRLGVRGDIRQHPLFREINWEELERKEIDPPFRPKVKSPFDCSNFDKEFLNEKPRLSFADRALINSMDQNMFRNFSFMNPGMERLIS
Test [5] shares this target. The conditions noted are these: at 1 µM.
Test [6] addresses Protein kinase C beta type (Homo sapiens) (UniProt P05771). The settings on record: at 0.1 µM.
Test [7] shares this target. The conditions noted are these: at 1 µM.
Test [8] concerns the target T2, Serine/threonine-protein kinase D1 (Homo sapiens) (UniProt Q15139).
T2 sequence (whole entry): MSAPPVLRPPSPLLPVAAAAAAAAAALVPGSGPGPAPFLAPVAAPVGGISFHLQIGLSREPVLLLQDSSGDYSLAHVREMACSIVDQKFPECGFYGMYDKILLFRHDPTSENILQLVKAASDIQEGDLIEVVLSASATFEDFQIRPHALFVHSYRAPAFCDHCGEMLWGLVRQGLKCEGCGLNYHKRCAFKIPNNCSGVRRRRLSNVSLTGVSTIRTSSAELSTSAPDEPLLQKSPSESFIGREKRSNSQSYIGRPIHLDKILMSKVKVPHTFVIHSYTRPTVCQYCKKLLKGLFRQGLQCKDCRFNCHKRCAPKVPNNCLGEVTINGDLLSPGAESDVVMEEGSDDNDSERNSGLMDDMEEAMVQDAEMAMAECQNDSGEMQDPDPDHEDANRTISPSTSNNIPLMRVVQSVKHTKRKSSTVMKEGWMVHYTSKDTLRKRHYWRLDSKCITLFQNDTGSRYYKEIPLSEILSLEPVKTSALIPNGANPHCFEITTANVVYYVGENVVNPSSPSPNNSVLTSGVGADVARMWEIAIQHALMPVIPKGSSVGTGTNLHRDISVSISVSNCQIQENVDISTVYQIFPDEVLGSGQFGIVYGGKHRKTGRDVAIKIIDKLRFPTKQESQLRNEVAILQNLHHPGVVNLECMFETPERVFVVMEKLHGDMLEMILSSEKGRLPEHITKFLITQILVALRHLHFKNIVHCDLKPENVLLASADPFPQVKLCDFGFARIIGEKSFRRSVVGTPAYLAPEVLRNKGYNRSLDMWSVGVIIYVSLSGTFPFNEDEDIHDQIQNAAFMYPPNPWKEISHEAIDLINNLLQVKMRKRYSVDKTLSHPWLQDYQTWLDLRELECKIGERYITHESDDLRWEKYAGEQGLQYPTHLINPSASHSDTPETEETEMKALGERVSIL
The conditions noted are these: at 0.1 µM.

In test [9] the target is T2, Serine/threonine-protein kinase D1 (Homo sapiens). The settings on record: at 1 µM.
Test [10] concerns the target T3, Serine/threonine-protein kinase D2 (Homo sapiens) (UniProt Q9BZL6).
T3 sequence (whole entry): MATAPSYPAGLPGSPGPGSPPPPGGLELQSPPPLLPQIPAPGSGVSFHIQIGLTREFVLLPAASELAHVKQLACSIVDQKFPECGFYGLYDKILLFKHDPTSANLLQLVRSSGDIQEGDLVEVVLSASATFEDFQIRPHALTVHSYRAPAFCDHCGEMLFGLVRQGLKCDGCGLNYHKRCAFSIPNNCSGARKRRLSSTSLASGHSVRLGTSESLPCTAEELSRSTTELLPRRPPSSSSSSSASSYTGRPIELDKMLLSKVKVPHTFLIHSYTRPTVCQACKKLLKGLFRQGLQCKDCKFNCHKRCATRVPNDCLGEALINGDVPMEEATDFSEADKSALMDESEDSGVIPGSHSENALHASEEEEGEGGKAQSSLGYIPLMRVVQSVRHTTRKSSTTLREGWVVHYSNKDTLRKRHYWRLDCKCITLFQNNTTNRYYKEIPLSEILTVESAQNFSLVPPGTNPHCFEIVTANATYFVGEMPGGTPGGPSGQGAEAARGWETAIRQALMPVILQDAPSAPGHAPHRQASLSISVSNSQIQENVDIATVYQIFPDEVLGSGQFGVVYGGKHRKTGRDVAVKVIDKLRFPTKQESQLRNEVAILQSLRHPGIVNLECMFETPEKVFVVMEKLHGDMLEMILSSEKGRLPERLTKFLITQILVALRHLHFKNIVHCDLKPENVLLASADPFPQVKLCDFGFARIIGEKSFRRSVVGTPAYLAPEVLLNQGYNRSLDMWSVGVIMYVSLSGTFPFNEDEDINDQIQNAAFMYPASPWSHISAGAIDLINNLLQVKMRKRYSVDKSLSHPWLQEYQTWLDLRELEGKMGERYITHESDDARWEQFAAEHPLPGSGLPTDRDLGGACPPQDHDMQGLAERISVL
The conditions noted are these: at 0.1 µM.

Test [11] deals with T3, Serine/threonine-protein kinase D2 (Homo sapiens). The conditions noted are these: at 1 µM.
Test [12] deals with T4, Serine/threonine-protein kinase D3 (Homo sapiens) (UniProt O94806).
T4 sequence (whole entry): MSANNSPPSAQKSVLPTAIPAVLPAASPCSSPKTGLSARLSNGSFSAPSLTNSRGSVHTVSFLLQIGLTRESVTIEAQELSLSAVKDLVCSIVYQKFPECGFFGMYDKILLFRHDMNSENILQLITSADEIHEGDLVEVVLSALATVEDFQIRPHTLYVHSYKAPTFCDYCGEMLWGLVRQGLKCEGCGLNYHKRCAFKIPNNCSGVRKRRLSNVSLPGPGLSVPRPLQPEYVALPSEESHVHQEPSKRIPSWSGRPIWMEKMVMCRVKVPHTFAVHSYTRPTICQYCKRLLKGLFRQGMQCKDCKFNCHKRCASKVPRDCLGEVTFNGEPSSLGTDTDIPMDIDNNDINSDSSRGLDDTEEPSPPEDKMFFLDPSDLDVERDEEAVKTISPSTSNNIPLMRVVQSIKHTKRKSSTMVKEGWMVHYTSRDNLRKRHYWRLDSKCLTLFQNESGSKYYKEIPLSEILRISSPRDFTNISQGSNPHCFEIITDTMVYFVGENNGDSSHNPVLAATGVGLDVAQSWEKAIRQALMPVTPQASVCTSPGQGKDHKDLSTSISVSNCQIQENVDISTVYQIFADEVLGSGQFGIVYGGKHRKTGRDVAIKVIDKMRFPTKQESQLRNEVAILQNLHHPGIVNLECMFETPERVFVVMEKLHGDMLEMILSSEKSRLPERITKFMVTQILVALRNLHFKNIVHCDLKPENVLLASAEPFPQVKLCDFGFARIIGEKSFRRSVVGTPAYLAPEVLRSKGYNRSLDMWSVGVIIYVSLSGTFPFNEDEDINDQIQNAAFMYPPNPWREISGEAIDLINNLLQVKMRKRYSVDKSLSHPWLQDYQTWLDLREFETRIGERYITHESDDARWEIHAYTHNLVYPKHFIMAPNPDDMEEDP
The conditions noted are these: at 0.1 µM.

Test [13] deals with T4, Serine/threonine-protein kinase D3 (Homo sapiens). The conditions noted are these: at 1 µM.
For test [14], the target named is T5, cGMP-dependent protein kinase 1 (Homo sapiens) (UniProt Q13976).
T5 sequence (whole entry): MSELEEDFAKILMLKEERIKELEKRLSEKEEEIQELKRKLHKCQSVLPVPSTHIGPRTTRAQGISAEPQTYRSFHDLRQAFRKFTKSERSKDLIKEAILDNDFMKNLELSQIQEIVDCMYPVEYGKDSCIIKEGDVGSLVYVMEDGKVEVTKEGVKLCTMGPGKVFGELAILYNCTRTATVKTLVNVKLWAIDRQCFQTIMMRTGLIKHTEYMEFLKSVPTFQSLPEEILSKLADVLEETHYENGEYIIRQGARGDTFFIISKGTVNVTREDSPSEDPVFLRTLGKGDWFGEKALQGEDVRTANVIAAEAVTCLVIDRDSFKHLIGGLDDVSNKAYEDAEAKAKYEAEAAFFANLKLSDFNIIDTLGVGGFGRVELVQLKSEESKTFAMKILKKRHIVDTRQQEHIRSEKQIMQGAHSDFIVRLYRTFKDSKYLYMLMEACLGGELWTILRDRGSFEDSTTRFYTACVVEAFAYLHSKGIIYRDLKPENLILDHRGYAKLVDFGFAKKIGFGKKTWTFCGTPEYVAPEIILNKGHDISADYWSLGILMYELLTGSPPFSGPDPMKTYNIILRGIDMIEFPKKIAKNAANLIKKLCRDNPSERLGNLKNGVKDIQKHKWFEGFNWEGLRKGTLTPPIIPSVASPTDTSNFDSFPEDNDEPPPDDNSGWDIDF
The conditions noted are these: at 0.1 µM.

The target in test [15] is T5, cGMP-dependent protein kinase 1 (Homo sapiens). The conditions noted are these: at 1 µM.
For test [16], the target named is T6, cGMP-dependent protein kinase 2 (Homo sapiens) (UniProt Q13237).
T6 sequence (whole entry): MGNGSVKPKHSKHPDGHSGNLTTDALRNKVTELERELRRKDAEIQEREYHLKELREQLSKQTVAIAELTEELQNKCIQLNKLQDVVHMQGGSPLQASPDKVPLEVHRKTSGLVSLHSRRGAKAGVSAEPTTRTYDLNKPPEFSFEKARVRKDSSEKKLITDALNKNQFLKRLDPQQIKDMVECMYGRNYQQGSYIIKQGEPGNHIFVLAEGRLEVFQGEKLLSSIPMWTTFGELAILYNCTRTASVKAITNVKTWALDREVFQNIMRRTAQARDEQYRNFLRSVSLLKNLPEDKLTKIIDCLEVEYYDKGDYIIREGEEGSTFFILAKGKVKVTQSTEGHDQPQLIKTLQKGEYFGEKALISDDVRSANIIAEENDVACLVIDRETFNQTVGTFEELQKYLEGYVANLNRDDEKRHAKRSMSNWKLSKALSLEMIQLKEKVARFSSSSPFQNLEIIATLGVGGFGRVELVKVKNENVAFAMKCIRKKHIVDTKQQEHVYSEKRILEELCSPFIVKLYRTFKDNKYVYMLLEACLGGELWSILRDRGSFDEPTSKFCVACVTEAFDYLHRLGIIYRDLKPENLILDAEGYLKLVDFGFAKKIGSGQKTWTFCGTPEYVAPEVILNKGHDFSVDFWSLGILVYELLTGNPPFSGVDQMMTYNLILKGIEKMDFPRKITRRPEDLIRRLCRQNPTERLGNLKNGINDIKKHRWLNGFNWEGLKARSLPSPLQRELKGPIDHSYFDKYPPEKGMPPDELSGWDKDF
The conditions noted are these: at 0.1 µM.

For test [17], the target named is T6, cGMP-dependent protein kinase 2 (Homo sapiens). The conditions noted are these: at 1 µM.
Test [18] concerns the target T7, cAMP-dependent protein kinase catalytic subunit PRKX (Homo sapiens) (UniProt P51817).
T7 sequence (whole entry): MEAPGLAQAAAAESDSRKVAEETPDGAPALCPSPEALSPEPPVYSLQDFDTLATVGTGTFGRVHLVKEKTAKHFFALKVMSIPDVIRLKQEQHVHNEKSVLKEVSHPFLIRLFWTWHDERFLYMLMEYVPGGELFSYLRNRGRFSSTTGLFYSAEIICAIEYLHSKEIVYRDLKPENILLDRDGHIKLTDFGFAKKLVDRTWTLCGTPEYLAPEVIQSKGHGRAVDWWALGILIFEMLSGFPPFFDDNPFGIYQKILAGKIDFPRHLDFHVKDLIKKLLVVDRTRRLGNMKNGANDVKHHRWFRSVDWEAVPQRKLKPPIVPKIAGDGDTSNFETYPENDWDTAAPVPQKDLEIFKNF
The settings on record: at 0.1 µM.

Test [19] addresses T7, cAMP-dependent protein kinase catalytic subunit PRKX (Homo sapiens). The settings on record: at 1 µM.
Test [20] deals with Rho-associated protein kinase 1 (Homo sapiens) (UniProt Q13464). The settings on record: at 0.1 µM.
Chain of Rho-associated protein kinase 1 (Homo sapiens) (Q13464 2-1354 limits assumed): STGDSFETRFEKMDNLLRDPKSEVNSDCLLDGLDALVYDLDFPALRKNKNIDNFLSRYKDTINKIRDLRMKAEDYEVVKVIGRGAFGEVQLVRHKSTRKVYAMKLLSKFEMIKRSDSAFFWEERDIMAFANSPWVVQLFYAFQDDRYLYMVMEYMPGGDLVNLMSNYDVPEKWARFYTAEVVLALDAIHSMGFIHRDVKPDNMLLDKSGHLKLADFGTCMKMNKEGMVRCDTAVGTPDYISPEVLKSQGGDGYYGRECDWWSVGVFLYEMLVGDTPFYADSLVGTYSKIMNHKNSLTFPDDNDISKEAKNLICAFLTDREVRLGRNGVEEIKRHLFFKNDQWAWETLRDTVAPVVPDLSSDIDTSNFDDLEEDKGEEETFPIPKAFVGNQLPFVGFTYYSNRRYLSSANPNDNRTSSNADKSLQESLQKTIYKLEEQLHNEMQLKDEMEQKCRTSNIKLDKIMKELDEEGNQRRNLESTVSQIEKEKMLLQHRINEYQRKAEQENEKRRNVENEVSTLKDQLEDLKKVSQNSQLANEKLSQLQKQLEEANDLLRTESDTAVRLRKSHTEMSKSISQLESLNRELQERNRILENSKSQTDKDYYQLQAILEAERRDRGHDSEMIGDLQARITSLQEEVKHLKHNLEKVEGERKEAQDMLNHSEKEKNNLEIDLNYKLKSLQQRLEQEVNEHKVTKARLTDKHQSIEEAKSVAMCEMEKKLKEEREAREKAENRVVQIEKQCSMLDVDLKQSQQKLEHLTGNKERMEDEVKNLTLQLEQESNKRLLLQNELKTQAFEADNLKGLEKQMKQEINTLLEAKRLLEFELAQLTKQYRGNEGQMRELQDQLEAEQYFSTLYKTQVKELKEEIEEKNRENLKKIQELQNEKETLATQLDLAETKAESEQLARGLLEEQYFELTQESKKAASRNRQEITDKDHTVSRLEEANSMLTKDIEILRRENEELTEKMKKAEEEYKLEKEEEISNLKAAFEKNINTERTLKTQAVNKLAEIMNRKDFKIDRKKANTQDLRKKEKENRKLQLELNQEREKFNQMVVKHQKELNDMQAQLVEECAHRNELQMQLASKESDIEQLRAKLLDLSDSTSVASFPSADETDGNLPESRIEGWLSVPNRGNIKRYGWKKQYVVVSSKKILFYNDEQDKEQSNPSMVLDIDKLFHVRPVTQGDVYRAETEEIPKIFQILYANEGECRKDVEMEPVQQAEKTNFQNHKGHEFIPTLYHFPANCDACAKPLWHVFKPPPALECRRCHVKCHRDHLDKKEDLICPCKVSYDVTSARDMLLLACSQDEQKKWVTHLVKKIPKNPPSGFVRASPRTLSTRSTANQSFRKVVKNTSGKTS

Structures are written as SMILES.

One may read the inhibition as the relative decrease from the control value, in per cent.

Chain of Protein kinase C beta type (Homo sapiens) (P05771 2-671 limits assumed): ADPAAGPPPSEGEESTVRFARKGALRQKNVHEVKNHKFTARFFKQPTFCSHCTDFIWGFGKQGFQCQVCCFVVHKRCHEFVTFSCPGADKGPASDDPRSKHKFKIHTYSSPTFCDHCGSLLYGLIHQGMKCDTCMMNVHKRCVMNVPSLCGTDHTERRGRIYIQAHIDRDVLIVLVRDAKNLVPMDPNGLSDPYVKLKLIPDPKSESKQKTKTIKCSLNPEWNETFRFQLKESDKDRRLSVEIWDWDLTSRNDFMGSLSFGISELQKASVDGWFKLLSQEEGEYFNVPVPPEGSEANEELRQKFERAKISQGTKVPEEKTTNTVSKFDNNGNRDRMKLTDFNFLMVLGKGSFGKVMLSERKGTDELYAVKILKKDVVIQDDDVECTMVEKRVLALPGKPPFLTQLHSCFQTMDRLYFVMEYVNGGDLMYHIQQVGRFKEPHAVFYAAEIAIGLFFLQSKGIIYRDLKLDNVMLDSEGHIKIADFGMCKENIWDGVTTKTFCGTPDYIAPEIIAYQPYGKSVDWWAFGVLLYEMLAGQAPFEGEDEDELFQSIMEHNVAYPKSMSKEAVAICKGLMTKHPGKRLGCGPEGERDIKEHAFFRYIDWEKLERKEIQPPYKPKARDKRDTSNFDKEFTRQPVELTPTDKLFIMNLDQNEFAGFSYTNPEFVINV

For the compound `COc1ccc(CNC(=O)c2ccc(-c3cc(-c4nnc(C)o4)ccc3C)cc2)cc1`, the inhibition in test [1] is 2.05%; in test [2] it was 2.77%; in [3] it was 0.76%; in [4], 2.86%; in [5] it was 5.52%; in [6], 2.73%. The inhibition in test [7] was 3.61%; in test [8] it was 2.89%; in [9] it was -0.42%; in [10], 0.8%; in test [11], 1.08%; in test [12] it was 0.4%. Also, the inhibition in test [13] came out at 0.26%; in [14] it was 3.61%; in [15], 3.68%; in [16], 2.93%; in test [17] it was 4.96%; in [18] it was 3.88%. Also, the inhibition in test [19] came to 6.21%; in test [20], 2.49%.
Take `CNC(=O)c1cccc(C#Cc2cncnc2Nc2ccc(OCc3cccc(F)c3)c(Cl)c2)c1`: the inhibition in [1] was -1.09%; in test [2], 0.26%; in [3], -0.26%; in [4], 0.09%; in [5] it was 1.85%; in test [6], -3.35%. The inhibition in test [7] was -0.69%; in test [8], 0.59%; in test [9], -0.61%; in [10] it was -0.57%; in test [11], 2.02%; in test [12] it was 0.11%. In addition, the inhibition in test [13] was 0.04%; in test [14], -0.44%; in test [15], 3.3%; in [16] it was 0.38%; in [17], 0.97%; in test [18], -0.25%. In addition, the figures for the inhibition in [19] and in test [20] were 0.9% and -1.85%, respectively.

For the origin of these results see ChEMBL document CHEMBL1961873, “Compounds: GSK PKIS; Assays: Nanosyn kinase panel” (2012).
